Our source for the inhibition values is PubChem BioAssay AID1986 (Sanford-Burnham Center for Chemical Genomics, 2009).

The test can be described thus: cell-free HIV fusion peptide-binding blockers – biochemical, uHTS, fluorescence dequenching, primary screen (AID 1986). As to conditions: 30 min, stronger effect = higher value.
Where [1] appears, read: measured here: repeat confirmation average inhibition, at 18.6 µM.

About 890 (0.31%) of roughly 290,000 compounds were called active. Cut-off read from the data, not from the text of the source: active = inhibition mostly above about 52% (no sharp cut-off); inactive = mostly below about 76%. Only a selection was taken, and actives are over-represented in it overall.

In general, inhibition refers to the drop in the measured response relative to a control, in per cent.

Regarding `CCCCNC(=O)CC1N=C2c3ccccc3N=C(SCC(=O)Nc3ccccc3OC)N2C1=O` (stereo unspecified), the inhibition (at 20 µM) was 1.1% (inactive).
Still for that read-out and setting: next, `Cc1ccc(/C=C/c2nc3sc(C(=O)O)c(C)c3c(=O)[nH]2)cc1[N+](=O)[O-]`: 73% (active); `CCN(CC)CC(O)CCCCCCCCC(=O)OC` (stereo unspecified): -0.6% (inactive); `Cc1ccccc1C(=O)NC1CCN(CC(=O)Nc2nccs2)CC1`: 2.2% (inactive).
The same measure, in the same setting: next, `CN1C(=O)S/C(=C/c2cccn2-c2cccc(C(=O)O)c2)C1=O`: 1.9% (inactive).
For the molecule `Cc1ccc(C(=O)OCC(=O)N(C)C2CCS(=O)(=O)C2)cc1[N+](=O)[O-]` (stereo unspecified), for the setting “at 20 µM”, the inhibition was -0.5% (inactive).
The same measure, in the same setting: to `Cc1csc(NC(=O)/C=C/c2ccc(C)o2)n1` belongs 8.7% (inactive); to `O=C(CCCc1ccccc1)Nc1ccccn1`, -1.4% (inactive); to `COc1cc(/C=C(\C#N)c2nc3ccccc3[nH]2)ccc1OC(=O)c1ccco1`, 61.1% (active).
Consider `Cc1ccc(NC(=O)CSCc2cc(=O)n3cc(C)sc3n2)c(C)c1`, for which the inhibition (at 20 µM) is 0% (inactive).
Still for that read-out and setting: to `Cc1cc(C)n2nc(C(=O)N3CCOCC3)nc2n1` belongs -0.9% (inactive); to `Cc1coc2cc3oc(=O)c(CCC(=O)N4CCC(C(=O)O)(c5ccccc5)CC4)c(C)c3cc12`, 3.7% (inactive); to `Cc1cccc(Cn2c(=O)c3c(nc4n3CCN4Cc3ccco3)n(C)c2=O)c1`, -3% (inactive).
The same measure, in the same setting: to `COc1nc2ccccc2nc1OC` belongs 0.6% (inactive).
Still for that read-out and setting: to `O=C(O)CCc1cc(I)c(Oc2ccc(O)c(I)c2)c(I)c1` belongs 75.1% (active).
Turning to `Cc1ccc(S(=O)(=O)CCSc2cccc(C(=O)O)c2)cc1`, the inhibition (at 20 µM) was 0.9% (inactive).
The same measure, in the same setting: next, `COc1ccc(CC(=O)N(C)CC(=O)Nc2ccccc2SC)cc1`: 3.4% (inactive); `C/C(=N\NC(=O)c1c[nH]c2ccccc12)c1ccc(C)o1`: 0.2% (inactive); `Cc1ccc(NC(=O)CN2C(=O)S/C(=C/c3ccc(-c4cccc(C(=O)O)c4)o3)C2=O)cc1`: 79.5% (active).
Regarding `NS(=O)(=O)c1ccc(Nc2nc3ccccc3nc2NS(=O)(=O)c2cccc([N+](=O)[O-])c2)cc1`, the inhibition (at 20 µM) was 69.6% (active).
The same measure, in the same setting: to `CCN(CC)C(=O)CC(c1ccc(F)cc1)c1ccc(OC)cc1` (stereo unspecified) belongs 2% (inactive); to `CCOC(=O)CNC(=O)CNC(=O)Cn1ccc2ccccc2c1=O`, -0.8% (inactive); to `O=C(O)c1cccc(-c2ccc(/C=c3/sc4nc5ccccc5n4c3=O)o2)c1`, 78% (active).
The same measure, in the same setting: to `CC(=O)Nc1ccc(C(=O)N/N=C/C2CC3C=CC2C3)cc1` (stereo unspecified) belongs -0.7% (inactive).
Still for that read-out and setting: next, `O=C(CN1c2ccccc2S(=O)(=O)c2ccccc21)NCc1ccccc1`: -0.5% (inactive); `COc1cc(/C=C2\C(=N)N3N=C(S(=O)(=O)CC(C)C)SC3=NC2=O)ccc1OC(=O)c1ccco1`: 70.2% (active); `COc1ccccc1C(=O)NNC(=O)c1cccc(C)c1`: 0.2% (inactive).
For the molecule `Cc1cccc(C)c1OCc1cc(C(=O)NCc2ccc(Cl)s2)no1`, the inhibition (at 20 µM) was 0.7% (inactive).
For the molecule `Cc1oc(-c2cc(F)ccc2F)nc1CN1CCN(C)C(=O)[C@@H]1C`, the inhibition (at 20 µM) was 1.3% (inactive).
Same read-out and setting: to `COC(=O)c1sccc1NC(=O)Nc1ccc(OC)cc1` belongs 1.8% (inactive); to `CC1CCc2c(sc(NC(=O)C3c4ccccc4Oc4ccccc43)c2C(N)=O)C1` (stereo unspecified), -1.5% (inactive); to `COc1ccc(CCNS(=O)(=O)c2cccc3nsnc23)cc1OC`, 0.3% (inactive).
Still for that read-out and setting: to `Cc1ccc(/C=C(\C#N)C(=O)NC(C)C)o1` belongs 1.4% (inactive); to `O=C(NCc1ccccc1)NC(=O)c1ccc(Cl)cc1`, 2.8% (inactive).
Turning to `COc1ccccc1C(=O)C1CCCN(C(=O)c2cc(CC(C)C)nc(C)n2)C1` (stereo unspecified), the inhibition (at 20 µM) was -0.9% (inactive).
Regarding `COc1cc(/C=C2\C(=O)NN(c3ccc(C)cc3)C2=O)cc([N+](=O)[O-])c1O`, the inhibition (at 20 µM) was 38% (inactive).
Same read-out and setting: next, `CCOC(=O)/C(=N\Nc1cccc(C(F)(F)F)c1)N1CCOCC1`: -4.2% (inactive).
The same measure, in the same setting: next, `O=C(O)C(Cc1ccccc1)n1cccc1` (stereo unspecified): 1.2% (inactive); `C=Cn1cc[n+](CC(=O)c2ccc(OC)cc2)c1`: -0.9% (inactive).
The same measure, in the same setting: to `CC(C)OC(=O)CSc1nc(C(C)C)nc2ccccc12` belongs 1.3% (inactive).
`N#CC1=C(N)OC2=C(CC/C2=C\c2ccc(F)cc2)C1c1ccc(F)cc1` (stereo unspecified): the inhibition by setting is: (at 20 µM) 73.8% (inactive); under setting [1], 40.5%.
Turning to `COc1cccc(N2C(=O)C(c3ccccc3)=C(c3nc4ccccc4s3)C2NC(C)=O)c1` (stereo unspecified), under “at 20 µM”, the inhibition was 0.6% (inactive).
For `Cc1nn(-c2ccccc2)c(Cl)c1/C=N/Nc1ccc(S(=O)(=O)Nc2ccccc2C(=O)O)cc1[N+](=O)[O-]`, the inhibition (at 20 µM) was 73% (active).
As to `O=C1N=C(N2CCCC2C(=O)O)S/C1=C\c1ccco1` (stereo unspecified), the inhibition (at 20 µM) was 52.2% (active).
The same measure, in the same setting: to `COc1cc(/C=C2/C(=N)N3C(=NC2=O)SN=C3S(=O)(=O)C(C)C)ccc1OS(=O)(=O)c1ccccc1` belongs 71.6% (active); to `COc1ccc(N=C2NC(=O)/C(=C\c3ccco3)S2)cc1`, 42% (inactive).
`CCOc1ccc(Br)cc1S(=O)(=O)NCCN(C)C`: the inhibition (at 20 µM) was 2% (inactive).
Take `Clc1ccccc1OCCN1CCC(Cc2ccccc2)CC1`: the inhibition (at 20 µM) was -0.6% (inactive).
Take `CCCN(CCC)c1nc2c(C)cccn2c(=O)c1/C=C1/SC(=S)N(Cc2ccco2)C1=O`: the inhibition (at 20 µM) was 49.5% (inactive).
Regarding `Cn1cc(/C=C2\SC(=S)N(NC(=O)c3ccccc3)C2=O)c2ccccc21`, the inhibition was 122% (inactive) (at 20 µM) and 17.7% under setting [1].
Regarding `CC(=O)NS(=O)(=O)c1ccc(N=c2ssc3c2-c2cc(C)c(C)cc2NC3(C)C)cc1`, the inhibition runs as follows: (at 20 µM) 51.7% (inactive); under setting [1], 11.3%.
Take `CC1=C(C(=O)Nc2ccc(C(=O)NC(C)c3ccccc3)cc2)SCCO1` (stereo unspecified): the inhibition (at 20 µM) is 2.3% (inactive).
Turning to `Cc1ccc(N=C2NC(=O)/C(=C/c3cn(C)c4ccccc34)S2)cc1C`, the inhibition by setting is: (at 20 µM) 74.7% (active); under setting [1], 73.2%.
With `O=C(Nc1ccc(N2CCOCC2)cc1)C1(S(=O)(=O)c2ccccc2)CC1`, for the setting “at 20 µM”, the inhibition is -1.1% (inactive).
As to `Cc1ccc(-c2csc(NCCn3c(C(F)(F)F)nc4ccccc43)n2)cc1`, the inhibition (at 20 µM) was 1.7% (inactive).
As to `Cc1cc(-c2csc(NC(=O)c3ccc(=O)[nH]c3)n2)c(C)n1Cc1ccccc1`, the inhibition is 84.8% (inactive) (at 20 µM) and 2.3% under setting [1].
For `O=C(Nc1nnc(C2CC2)s1)C1COc2ccccc2O1` (stereo unspecified), the inhibition (at 20 µM) was -2.5% (inactive).
As to `CC(C)(C)OC(=O)CN1C(=O)S/C(=C\c2ccc(-c3cccc(C(=O)O)c3)o2)C1=O`, the inhibition reads like this: (at 20 µM) 51.8% (inactive); under setting [1], 40.6%.
Take `COC(=O)c1cc2c(C)c(C)c3ccccn3c-2c1C(=O)OC`: the inhibition (at 20 µM) was -1.6% (inactive).
Consider `Cc1nc2c(C(=O)NCCc3ccccc3Cl)c[nH]n2c(=O)c1Cl`, for which the inhibition (at 20 µM) is 56.9% (active).
